Screening data as filed in PubChem.
D1 PAM – Potentiators of Human D1 Dopamine Receptor: qHTS. D(1A) dopamine receptor (Homo sapiens), P21728. potentiation, % at 10 µM. actives 0.036% (n = 360,000). HEK293 TREx D1 cells, calcium flux, dopamine EC20 potentiation; in the data active means potentiation above about 30%; further: 0% is about no effect
Target sequence (P21728 whole entry, looked up): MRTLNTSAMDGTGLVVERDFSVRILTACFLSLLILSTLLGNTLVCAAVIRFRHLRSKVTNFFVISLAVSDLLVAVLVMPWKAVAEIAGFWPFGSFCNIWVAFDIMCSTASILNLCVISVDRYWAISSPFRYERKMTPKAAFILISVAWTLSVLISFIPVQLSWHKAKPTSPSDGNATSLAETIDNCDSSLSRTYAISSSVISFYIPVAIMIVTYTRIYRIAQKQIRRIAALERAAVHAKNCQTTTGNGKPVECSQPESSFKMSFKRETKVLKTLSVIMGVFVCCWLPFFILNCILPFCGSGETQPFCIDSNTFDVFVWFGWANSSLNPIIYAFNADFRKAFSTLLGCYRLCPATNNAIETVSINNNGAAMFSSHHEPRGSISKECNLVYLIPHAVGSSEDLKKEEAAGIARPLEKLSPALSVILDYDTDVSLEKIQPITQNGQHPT
DRD3 agonist – qHTS of D3 Dopamine Receptor Agonist: qHTS; actives 0.58% (n = 410,000); D3R DiscoveRx beta-arrestin cells, luminescence, 90 min; max activation, %; in the data active means max activation above about 30%; further: 0% is about no effect
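Agonist mode: compounds and dopamine controls were applied to plated cells for 90 min at 37 degrees C after an overnight attachment at 1500 cells/well. Luminescent read-out followed 30 - 60 minutes at room temperature with DiscoveRx detection reagent.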
DRD3 antagonist – qHTS of D3 Dopamine Receptor Antagonist: qHTS; D3R cells, DiscoveRx beta-arrestin luminescence, antagonist mode; active compounds read low; max response, negative = inhibition, %; actives 2.5% (n = 360,000); in the data active means max response below about -50%; inconclusive means no clear call, values can overlap the other calls; further: on the % scale 0 is the no-effect control and ±100 the full control effect
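Cells plated overnight at 1500 cells/well, then exposed to library compounds with dopamine controls for 90 minutes at 37 degrees C. DiscoveRx reagent added for 30–60 minutes at room temperature; luminescence read, quantitative HTS format.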
D1 ag – Allosteric Agonists of the Human D1 Dopamine Receptor: qHTS; actives 1% (n = 360,000); HEK293 T-REx D1 cells, calcium flux, agonist mode; activation, % at 2 µM; in the data active means activation above about 30%; further: 0% is about no effect
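Inducible HEK293 T-REx D1 cells, force-coupled to calcium signalling, were plated at 4000 cells/well with tetracycline and held overnight at 30 C. After no-wash calcium dye loading, compound-evoked calcium rise over 180 s flagged agonists.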
D1 antagonist – Antagonist of Human D 1 Dopamine Receptor: qHTS; D(1A) dopamine receptor (Homo sapiens), P21728; HEK293 TREx D1 cells, calcium flux, dopamine EC80; active compounds read low; activity change, negative = inhibition, % at 10 µM; actives 3.2% (n = 360,000); in the data active means activity change below about -30%; further: on the % scale 0 is the no-effect control and ±100 the full control effect
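Tetracycline-induced HEK293 T-REx cells with force-coupled D1 receptor were loaded with a no-wash calcium dye. Compound was added after a 10 s baseline and read kinetically for 180 s; EC80 dopamine was then added and calcium flux followed another 180 s.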
The depositor's hits bear a star; ? = inconclusive; · = not tested or not shown. Only some compounds are listed: those with a hit (about 6% of all), similar ones and a draw of the others.

SMILES	D1 PAM	DRD3 agonist	DRD3 antagonist	D1 ag	D1 antagonist
COc1ccc(NC(=O)C2CC(c3c(F)cccc3Cl)=NO2)cc1 (stereo not given)	-3	1	-7	5	-15
O=C(Nc1ccc(Cl)cc1)Nc1ccc(N2CCOCC2)cc1	-4	-2	-15	9	-16
CC1CC(C)CN(C(=O)c2cccc(S(=O)(=O)NCc3ccccc3)c2)C1 (stereo not given)	·	-8	-20	·	·
Cc1ccc(NC(=O)CSc2nc3nc(C)cc(C)c3c(=O)[nH]2)cc1	-8	1	?	2	-12
Cn1cccc1/C=N/n1c(-c2ccc(Cl)cc2Cl)n[nH]c1=S	-2	-10	-3	44*	3
O=c1oc2ccccc2cc1-c1nc2c(s1)CCc1ccccc1-2	-8	1	11	21	3
CSCC[C@H](NC(=O)c1ccc(Cl)c([N+](=O)[O-])c1)c1nc2ccccc2[nH]1	-6	-30	-95*	6	-29
Cc1ccc(C(=O)C(C)OC(=O)CCN=C2NS(=O)(=O)c3ccccc32)cc1 (stereo not given)	-6	-3	4	17	-39*
N#Cc1nc(COc2ccc(F)cc2)oc1N1CCN(Cc2ccccc2)CC1	1	-4	-6	2	1
O=C(Cc1ccccc1)Nc1sc2c(c1C(=O)Nc1ccc(Cl)cc1)CCCC2	6	16	·	6	28
CN1CCN(c2ccc(NC(=O)c3ccc(-c4ccccc4F)o3)cc2)CC1	-19	3	-14	5	-96*
COc1ccc(CCNC(=O)CSc2nnc(NC(C)=O)s2)cc1OC	0	-1	-12	2	14
NS(=O)(=O)c1ccc(NNC(=O)c2ccc(Br)o2)c([N+](=O)[O-])c1	·	-17	-65*	·	·
Cc1cc(N/N=C/c2ccc(O)cc2)c2cccc(C)c2n1	0	-8	-72*	0	5
c1ccc(CNc2nc(NCc3ccccc3)c3sccc3n2)cc1	·	4	0	·	·
Cc1ccc(C(=O)N/N=C\c2cc3c(cc2Br)OCO3)s1	-4	-35	-66*	2	-2
CCc1cc(C(=O)N2CCOCC2)c(NC2=NS(=O)(=O)c3ccccc32)s1	0	2	-69*	2	-1
Cc1cccc2sc(N(CCCN(C)C)C(=O)c3sc4ccccc4c3Cl)nc12	-1	-1	-4	4	15
Cc1ccc2oc(=O)c3cnn(CC(=O)N4CCN(c5ccccc5F)CC4)c3c2c1	0	13	·	1	-5
O=C(Cn1sc2ccccc2c1=O)Nc1ccc(Br)cc1	·	-9	-28	·	·
NC(=O)NC(CC(=O)Nc1cccnc1)c1cccc(Br)c1 (stereo not given)	-6	-12	8	2	-12
COc1ccc(CNCc2cccc3ccccc23)cc1	-4	-8	-60*	14	15
NC(=O)COC(=O)/C=C/c1ccc(S(=O)(=O)N2CCCCCC2)cc1	-3	5	0	2	13
O=C(NNC(=O)C1CCC1)c1cccc(Cl)c1	-4	-2	-3	1	2
CCc1ccc(NCc2cc3cc4c(cc3n(CC(=O)Nc3ccccc3C)c2=O)OCCO4)cc1	-2	2	·	16	0
SMILES	D1 PAM	DRD3 agonist	DRD3 antagonist	D1 ag	D1 antagonist
Cc1cc(NC(=O)c2cc(-c3cccs3)on2)no1	-10	17	13	7	-42*
CC(C)c1cccc(-c2csc(C(C)(O)c3ccccc3)n2)c1 (stereo not given)	·	-15	-57*	·	·
CCOC(=O)Cc1csc(NC(=O)c2cc(C)c(C)s2)n1	-7	4	2	9	-35*
COc1ccc(OC)c(-c2nc(C(=O)NC3CCN(Cc4ccccc4)CC3)cc3c2[nH]c2ccccc23)c1	-1	-60	-125*	2	2
CS(=O)(=O)N1Cc2ccccc2CC1C(=O)O (stereo not given)	-9	5	7	3	-43*
COc1ccc(N2CCN(CCCNC(=O)c3ccc4nc(Cc5ccccc5)oc4c3)CC2)cc1	-3	4	·	27	-24
CN(Cc1ccccc1)c1nc(-c2ccc([N+](=O)[O-])cc2)nc2ccccc12	1	3	-54*	11	19
Cc1ccccc1NC(=O)c1c(NC(=O)C(F)(F)F)sc2c1CCCCC2	-1	-4	·	35*	-21
O=C(CC1CCOCC1)Nc1ccc(Cl)c(Cl)c1	-2	-6	0	8	-3
CN(C)CCCn1c(SCC(=O)N2c3ccccc3Sc3ccccc32)nc2ccccc2c1=O	-3	-1	-4	38*	-15
CN=C(C[N+](=O)[O-])NCCSCc1ccc(CN(C)C)o1	·	-66	-59*	·	·
O=c1[nH]c(C2CCCN(S(=O)(=O)c3ccccc3)C2)nc2c1nnn2Cc1ccc(OC(F)(F)F)cc1 (stereo not given)	10	-3	15	1	3
CCOC(=O)c1sc2nc(C)nc(NCc3ccccc3OC)c2c1C	2	33*	69	9	-8
CCOC(=O)C1CCN(C(=O)C2CCN(S(=O)(=O)c3cccc4nsnc34)CC2)CC1	2	3	3	1	-17
Cc1cc(F)ccc1S(=O)(=O)Nc1ccc2oc3c(c2c1)CC(C)CC3 (stereo not given)	-7	13	·	37*	0
CCNC(=O)C1(C)CCN(Cc2csc(-c3ccccc3)n2)C1 (stereo not given)	·	-27	-113*	·	·
O=C(CN1CCN(c2ccccc2O)CC1)Nc1ccccc1C(=O)NCCc1ccccc1	5	7	38	0	-41*
Cc1cc(C)c(NC(=O)Cn2c(=O)oc3cc(S(=O)(=O)N4CCCCCC4)ccc32)c(C)c1	-3	-10	·	3	-19
O=C(NCc1cc(Cl)cc(Cl)c1)c1csc([C@@H]2O[C@H](CO)[C@H](O)[C@H](O)[C@H]2O)n1	·	-5	-5	·	·
CCCn1cc(S(=O)(=O)CC(=O)NC2CCCCC2)c2ccccc21	-4	-25	-66*	0	3
Cc1ccc(C(=O)c2cc([N+](=O)[O-])ccc2N2CCCCC2)cc1	2	-8	-65*	2	-6
CCOC(=O)Cc1csc(NC(=O)Nc2cccc(Cl)c2)n1	-14	-4	-1	15	-42*
OC(c1cc(-c2cccc(Cl)c2)nc2ccccc12)C1CCCCN1 (stereo not given)	·	2	-9	·	·
CC(=O)Nc1ccc(C2=CC(=O)C[C@H](c3ccc(Cl)cc3)C2)cc1	-6	-3	23	1	-53*
COC(=O)C(Sc1nc(C)cc(C)c1C#N)c1ccccc1 (stereo not given)	-7	-3	5	6	-32*
CC(NC(=O)C12CC3CC(CC(C3)C1)C2)c1ccc(F)cc1 (stereo not given)	9	-22	-11	-3	-51*
CCCCC(O)C(=O)Nc1cc(C(F)(F)F)ccc1Cl (stereo not given)	0	·	·	2	-18
